Active and inactive are the calls of the source. How the source made its calls: active means hit-call score of the fitted dose curve at least 0.9, where 1 is the maximum; inactive means score below 0.9.
Key:
[1] = read-out: Thrombomodulin, THBD (gene 7056); experiment: BSK_CASM3C_Thrombomodulin: BioMAP Diversity Plus: CASM3C Assay for Thrombomodulin Biomarker Activity (AID 2283051); conditions: primary human coronary artery smooth muscle cells; actives raise or lower the signal;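 further: thrombomodulin protein level measured by ELISA 24 h after dosing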
[2] = read-out: Tissue Factor, F3 (gene 2152); experiment: BSK_CASM3C_TissueFactor: BioMAP Diversity Plus: CASM3C Assay for Tissue Factor Biomarker Activity (AID 2283052); conditions: primary human coronary artery smooth muscle cells; actives raise or lower the signal;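 further: cell surface tissue factor protein level read by ELISA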
[3] = read-out: Interferon-gamma inducible Protein 10 (IP10), CXCL10 (gene 3627); experiment: BSK_hDFCGF_IP10: BioMAP Diversity Plus: hDFCGF Assay for Interferon-gamma inducible Protein 10 (IP10) Biomarker Activity (AID 2283053); conditions: primary human foreskin fibroblasts; actives raise or lower the signal
In short: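 Primary foreskin fibroblasts, human; 24 h compound exposure; IP-10 by ELISA; bidirectional fit vs DMSO.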

[4] = read-out: Urokinase-type plasminogen activator receptor (uPAR), PLAUR (gene 5329); experiment: BSK_CASM3C_uPAR: BioMAP Diversity Plus: CASM3C Assay for Urokinase-type plasminogen activator receptor (uPAR) Biomarker Activity (AID 2283054); conditions: primary human coronary artery smooth muscle cells; actives raise or lower the signal;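 further: cell-surface uPAR protein level quantified by ELISA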
[5] = read-out: Vascular cell adhesion molecule 1 (VCAM1), VCAM1 (gene 7412); experiment: BSK_CASM3C_VCAM1: BioMAP Diversity Plus: CASM3C Assay for Vascular cell adhesion molecule 1 (VCAM1) Biomarker Activity (AID 2283055); conditions: primary human coronary artery smooth muscle cells; actives raise or lower the signal;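 further: VCAM-1 protein level quantified by ELISA on the cells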
[6] = read-out: Collagen III, COL3A1 (gene 1281); experiment: BSK_hDFCGF_CollagenIII: BioMAP Diversity Plus: hDFCGF Assay for Collagen III Biomarker Activity (AID 2283056); conditions: primary human foreskin fibroblasts; actives raise or lower the signal
In short: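 hDFCGF primary human dermal fibroblasts; 24 h chemical exposure; collagen III by ELISA; bidirectional curve fit vs DMSO baseline (gain or loss of signal).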

[7] = read-out: Epidermal growth factor receptor (EGFR), EGFR (gene 1956); experiment: BSK_hDFCGF_EGFR: BioMAP Diversity Plus: hDFCGF Assay for Epidermal growth factor receptor (EGFR) Biomarker Activity (AID 2283057); conditions: primary human foreskin fibroblasts; actives raise or lower the signal
In short: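 hDFCGF system, primary human foreskin fibroblasts; compound 24 h; EGFR measured by ELISA; DMSO = negative control/baseline; bidirectional fitting.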

[8] = read-out: Interleukin-8 (IL8), CXCL8 (gene 3576); experiment: BSK_hDFCGF_IL8: BioMAP Diversity Plus: hDFCGF Assay for Interleukin-8 (IL8) Biomarker Activity (AID 2283058); conditions: primary human foreskin fibroblasts; actives raise or lower the signal
In short: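 ELISA read-out of IL-8 from primary human foreskin fibroblast cultures taken 24 h after dosing; values are bidirectional fits relative to DMSO vehicle.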

[9] = BSK_hDFCGF_Proliferation: Cell Proliferation Assessment in the BioMAP Diversity Plus: hDFCGF Assay (AID 2283059); conditions: primary human foreskin fibroblasts;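 further: curves fitted for both rise and fall of signal versus DMSO baseline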
In short: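 Steps: dose primary human dermal fibroblasts (foreskin); […] fix in 10% TCA; stain with 0.1% SRB; read 560 nm; fit gain or loss of signal against DMSO.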

[10] = read-out: Macrophage colony-stimulating factor (MCSF), CSF1 (gene 1435); experiment: BSK_hDFCGF_MCSF: BioMAP Diversity Plus: hDFCGF Assay for Macrophage colony-stimulating factor (MCSF) Biomarker Activity (AID 2283060); conditions: primary human foreskin fibroblasts; actives raise or lower the signal
In short: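 ELISA read-out of M-CSF in human dermal foreskin fibroblast cultures, 24 h after chemical dosing; gain or loss of signal fitted bidirectionally relative to DMSO baseline.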

Measured: AC50

COc1cc(Cl)c(OC)cc1Cl
inactive: all assays above

CS(=O)(=O)c1ccc(C(=O)C2C(=O)CCCC2=O)c([N+](=O)[O-])c1
inactive: all assays above

CC(C)C1(C)N=C(c2ncccc2C(=O)O)NC1=O (centres undefined)
inactive: all assays above

CCCN(CC)CC1COC2(CCC(C(C)(C)C)CC2)O1 (centres undefined)
active: [3] 1.98 µM | [6] 1.25 µM | [9] 5.6 µM
inactive: all other assays above

CCOP(=O)(OCC)Oc1nc(Cl)c(Cl)cc1Cl
active: [1] 0.297 µM | [3] 20 µM | [6] 3.97 µM | [9] 12 µM | [10] 5.14 µM
inactive: [2] | [4] | [5] | [7] | [8]

N#Cc1c[nH]cc1-c1cccc2c1OC(F)(F)O2
active: [1] 22.7 µM | [10] 8.88 µM
not listed: [9]
inactive: all other assays above

CCCCC(C#N)(Cn1cncn1)c1ccc(Cl)cc1 (centres undefined)
active: [4] 1.12 µM
inactive: all other assays above

COC(=O)NS(=O)(=O)c1ccc(N)cc1
inactive: all assays above

Nc1cnn(-c2ccccc2)c(=O)c1Cl
inactive: all assays above

CCOP(=S)(OCC)Oc1nc(Cl)n(C(C)C)n1
active: [3] 26.7 µM
inactive: all other assays above

CCNC(=O)NC(=O)C(C#N)=NOC
active: [1] 15.9 µM
inactive: all other assays above

CCOc1nc(C(Cl)(Cl)Cl)ns1
inactive: all assays above

CCOC(=O)C(C)OC(=O)c1cc(Oc2ccc(C(F)(F)F)cc2Cl)ccc1[N+](=O)[O-] (centres undefined)
active: [6] 6.41 µM | [10] 8.12 µM
inactive: all other assays above

CCOc1cc(C(C)(C)C)ccc1C1COC(c2c(F)cccc2F)=N1 (centres undefined)
active: [1] 22.8 µM | [3] 20 µM | [4] 5.08 µM | [6] 5.45 µM | [7] 11.8 µM | [8] 20.4 µM | [9] 6.95 µM | [10] 14.5 µM
inactive: [2] | [5]

Cc1ccc(N=CN(C)C=Nc2ccc(C)cc2C)c(C)c1
inactive: [2] | [4] | [5] | [7]
active: [1] 31.6 µM | [3] 29.1 µM | [6] 13.3 µM | [8] 36.1 µM | [9] 14 µM | [10] 15.2 µM

N#CN=C1SCCN1Cc1ccc(Cl)nc1
inactive: all assays above

CC(C)=CC1C(C(=O)OCc2coc(Cc3ccccc3)c2)C1(C)C (centres undefined)
active: [1] 20 µM | [3] 3.97 µM | [6] 12.2 µM | [9] 15 µM | [10] 11.1 µM
inactive: [2] | [4] | [5] | [7] | [8]

Reference: PubChem BioAssay (EPA / NIEHS)
